Test results published in publication PMC5540273 (PLoS ONE, 2017).

Each compound was assayed on NEK2. Settings: concentration: 1 μM, replicates: in singlicate; n = 1.
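Note: KINOMEscan kinase panel screen.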

| Structure (SMILES) | %Inh [%] |
| --- | --- |
| COc1ccc(Nc2nccc(N3CCC(NC(=O)C(C)c4ccc(Cl)cc4)CC3)n2)cc1 (stereo not drawn) [GSK1379812] | 4 |
| CCc1ccc(-c2ccc3c(c2)-c2n[nH]cc2S(=O)(=O)N3C)cc1 | 0 |
| CC(=O)c1c(C)c2cnc(Nc3ccc(N4CCNCC4)cn3)nc2n(C2CCCC2)c1=O | 0 |
| Cn1cncc1C(=O)NC1CCN(c2ccnc(Nc3ccc(F)cc3)n2)C1 (stereo not drawn) [GSK1379717] | 0 |
| CNc1cc(-c2ccc3c(N)n[nH]c3c2)nc(N)n1 [GSK2224810] | 0 |
| CN1c2ccc(-c3ccc(C(N)=O)cc3)cc2-c2[nH]ncc2S1(=O)=O | 0 |
| COc1ccc(-c2coc3ccc(-c4nnc(C)o4)cc23)cc1 | 0 |
| Cc1ccc(NC(=O)Nc2ccccc2F)cc1-c1ccc(C(=O)Nc2ccncc2)cc1 [GSK1398477] | 22 |
| O=C(Nc1n[nH]c2nc(-c3ccco3)c(Br)cc12)C1CCN(Cc2ccccc2)C1.O=C(O)[C@H](O)[C@@H](O)C(=O)O (stereo not drawn) [SB-742034] | 5 |
| FC(F)(F)c1ccccc1-c1cc(-c2c[nH]nc2-c2ccccn2)ccn1 [GW679396] | 19 |
| COc1nccc(-c2c(-c3ccc(F)cc3)ncn2CCCN2CCOCC2)n1 [SB-282852] | 0 |
| COc1cccc(CNC(=O)NC2CCN(c3ccnc(Nc4ccc(F)cc4)n3)C2)c1 (stereo not drawn) [GSK1379723] | 18 |
| COC(=O)C(NC(=O)NC1CCN(c2ccnc(Nc3ccc(F)cc3)n2)C1)c1ccccc1 (stereo not drawn) [GSK1379712] | 0 |
| CNCc1ccc2nc(NC(=O)c3ccc(C(C)(C)C)cc3)cn2c1 | 2 |
| Cc1ccc(NC(=O)Nc2ccc(Cl)cc2)cc1-c1ccc(C(=O)Nc2ccncc2)cc1 [GSK1398472] | 0 |
| Cn1cncc1-c1cc2c(Nc3ccc(OCc4ccccc4)cc3)ncnc2cn1 [GW281179] | 0 |
| Fc1ccc(-c2nc3n(c2-c2ccncc2)CCS3)cc1 [GI98581] | 0 |
| COc1ccc(CSc2nnc(-c3ccc4ncsc4c3)o2)cc1C(F)(F)F | 0 |

| Structure (SMILES) | %Inh [%] |
| --- | --- |
| Cc1ccc(NC(=O)Nc2ccccc2)cc1-c1ccc(C(=O)Nc2ccncc2)cc1 [GSK1398471] | 0 |
| COc1ccc2cc(-c3nc(-c4ccccc4C(C)C)[nH]c3-c3ccncc3)ccc2c1 [SB-660566] | 0 |
| O=C1NC(=O)C(c2ccc(Cl)cc2)=C1Nc1cccc(Cl)c1 [SB-317651] | 0 |
| CC(C)c1cc(-c2ccc3c(N)n[nH]c3c2)nc(N)n1 [GSK2250882] | 0 |
| Cc1c(Cn2c3ccccc3n3c(=O)cc(N4CCOCC4)nc23)cccc1C(F)(F)F [GSK2306394] | 23 |
| COC(=O)C(Cc1ccccc1)NC(=O)NC1CCN(c2ccnc(Nc3ccc(F)cc3)n2)C1 (stereo not drawn) [GSK1379714] | 0 |
| CS(=O)(=O)Cc1ccc(Nc2nccc(-c3c(-c4cccc(NC(=O)C5CCCCC5)c4)nn4ncccc34)n2)cc1 [GSK350559] | 10 |
| Nc1nccc(-c2c(-c3ccc(F)cc3)ncn2C2CCN(Cc3ccccc3)CC2)n1 [SB-219980] | 0 |
| CC(C)c1ccc(O)cc1Nc1ccnc2ccc(C(F)(F)F)cc12 [GW482059] | 2 |
| CNc1nc(-c2ccc3c(N)n[nH]c3c2)cc(N2C[C@@H](C(=O)NC3CCCCC3)OC[C@H]2C)n1 [GSK2375584] | 0 |
| CCn1c(-c2ccccc2)nc2cnccc21 [SB-733416] | 0 |
| CCCCc1nn2ncccc2c1-c1ccnc(NC2CC2)n1 [GW684374] | 0 |
| Nc1cccc(-c2ccc3c(N)n[nH]c3c2)n1 [GSK2192730] | 7 |
| CS(=O)(=O)CCNCc1nc(-c2ccc3ncnc(Nc4ccc(OCc5ccccc5)c(Cl)c4)c3c2)cs1.Cl [GW582764] | 3 |
| COc1cccc(NC(=O)Nc2ccc(C)c(-c3ccc(C(=O)Nc4ccncc4)cc3)c2)c1 [GSK1398474] | 0 |
| CC[C@@H]1CO[C@H](C(=O)Nc2ccccc2)CN1c1cc(-c2ccc3c(N)n[nH]c3c2)nc(NC)n1 [GSK2376236] | 10 |
| COc1ccc(CSc2nnc(-c3ccc4nccn4c3)o2)cc1C(F)(F)F | 0 |
| Nc1ncnc2occ(-c3ccc4c(c3)CCN4C(=O)Cc3cc(F)ccc3F)c12 [GSK2645446] | 70 |
